Compound activity as filed in PubChem BioAssay.
Shiga toxin inh: A qHTS for Small Molecule Inhibitors of Shiga Toxin | inhibition, % at 38.7 µM | Vero cells, Shiga toxin protein synthesis inhibition reporter | AID 2315, 2010 | hit rate 9.2% among 290,000; in the data active means inhibition mostly above about 28%, no sharp cut-off; inactive means mostly below about 43%; further: 0% is about no effect
LmPK inhibitor: qHTS Assay for Inhibitors of Leishmania Mexicana Pyruvate Kinase (LmPK) | Q27686 | hit rate 0.37% among 290,000 | Potency, µM (titrated, usually from 57.5 µM), for the others: at the top dose activity change, negative = inhibition, actives largely listed as inhibitors | purified LmPK, Kinase-Glo ATP luminescence, 1 h; further: potency means the concentration at half of the fitted maximal effect; on the % scale 0 is the no-effect control and ±100 the full control effect
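0.1 nM LmPK, 0.5 mM PEP, 0.1 mM ADP; 50 mM imidazole pH 7.2, 7 mM MgCl2, 50 mM KCl; 1 h RT. Kinase-Glo luminescence readout, normalized to no-enzyme (full inhibition) and uninhibited wells.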
CHX counter: Cycloheximide Counterscreen for Small Molecule Inhibitors of Shiga Toxin; max response, %; hit rate 12% among 300,000; AID 2314, 2010; cell reporter, cycloheximide protein synthesis inhibition counterscreen; in the data active means max response mostly above about 13%, no sharp cut-off; inactive means mostly below about 14%; further: read at 38.3 µM for the half of the compounds with a filed dose; 0% is about no effect
NS1 function inh: qHTS Assay for Inhibitors of Influenza NS1 Protein Function. hit rate 0.4% among 270,000. Potency, µM (top dose mostly 46.1 µM), for inactives: top-dose activity, positive = more growth. AID 2326, 2010; calls by dose curve; further: potency means the concentration at half of the fitted maximal effect; actives are rising curves; nearly all actives have a fitted effect of over 50% in size
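OD600 was taken as the measure of yeast growth restored by compound in an NS1-expressing S. cerevisiae strain. Cells had been washed out of glucose medium and diluted 1:100 into galactose -URA medium, pH 6.0.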
Giardia FBPA inh: qHTS Assay for Inhibitors of Fructose-1,6-bisphosphate Aldolase from Giardia Lamblia; A8B2U2; purified Giardia FBPA; Potency, µM (series often up to 59.6 µM), inactives show at the highest dose activity, negative = inhibition, usual class: inhibitors; hit rate 0.71% among 290,000; AID 2451, 2010; further: potency means the concentration at half of the fitted maximal effect; on the % scale 0 is the no-effect control and ±100 the full control effect; nearly all actives have a fitted effect of over 55% in size
Target sequence (A8B2U2 whole entry, looked up): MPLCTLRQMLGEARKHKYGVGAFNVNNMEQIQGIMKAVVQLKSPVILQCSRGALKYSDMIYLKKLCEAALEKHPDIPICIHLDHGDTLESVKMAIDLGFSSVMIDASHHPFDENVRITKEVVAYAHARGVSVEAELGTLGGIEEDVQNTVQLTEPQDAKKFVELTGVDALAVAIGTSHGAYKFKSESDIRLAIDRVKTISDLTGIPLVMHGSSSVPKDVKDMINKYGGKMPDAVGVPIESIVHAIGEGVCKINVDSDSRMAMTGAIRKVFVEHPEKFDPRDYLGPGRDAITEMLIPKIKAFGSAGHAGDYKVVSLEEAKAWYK
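Giardia FBPA (40 nM reagent) was preincubated 10 min at RT with compound (up to 57.5 uM final), then substrate plus GAPDH/TPI/NAD/arsenate coupling system with diaphorase/resazurin was added; resorufin fluorescence (525/598 nm) was read after 20 min.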
* hit, by the source's call; i = inactive; ? = inconclusive; nt = not tested or not shown; + = active, no number; ! = not active in a repeat; [ ] = remark or other dose. The list is not random: actives were taken first. Their share in the collection is about 14%. Unless noted, the call rests on the fitted dose curve; in most records, active means well fitted curve in the direction sought with a large enough effect; inconclusive means small, poorly fitted or top-dose-only effect, or another doubt; inactive means no such curve, though single readings can be large; an effect the other way counts as inactive or inconclusive.

SMILES | Shiga toxin inh | LmPK inhibitor | CHX counter | NS1 function inh | Giardia FBPA inh
CCCc1n[nH]c2c1C(=O)CC(C)(C)C2 | 6.9 | 2.0% | -3.7 | -14.3% | 7.8%
Cc1ccc(-c2nc3ncccc3n2O)cc1 | 27.1 | -1.1% | 7.5 | 2.3% | -24.1%
COC(=O)c1cccc(NC(=O)NC(=O)c2ccccc2Cl)c1 | 34.7 | 0.4% | 10.4 | 0.0% | 8.4%
O=C(/C=C/Nc1ccccc1F)c1cccs1 | 29.8* | 15.8µM* | 44.8* | -19.1% | 1.3%
O=C(CNC(=O)c1ccc(Cl)cc1)OCc1nc2ccccc2s1 | 20.2 | 2.8% | 6.9 | -3.6% | 2.6%
Cc1ccc(N/N=C2/CCCNC2=O)cc1 | 39.9 | 0.2% | 11.0 | 1.7% | -26.1%
COC(=O)[C@H](C)NC(=O)N1CCC(Cc2ccccc2)CC1 | 3.5 | 1.7% | -2.5 | -4.5% | -5.3%
O=C(Nc1ccccc1)Nc1ccc2snnc2c1 | 57.7* | -10.4% | 40.9* | -47.6% | -5.1%
COc1ccc(-n2c(O)c(Cc3ccccc3)c(=O)n3nc(-c4ccccc4)c(=O)cc23)cc1 | 12.9 | -3.1% | 11.2* | 13.4% | 14.0%
O=C(c1c(F)cccc1F)N1CCCC(c2nc(-c3ccc(Cl)cc3)no2)C1 (stereo unspecified) | -7.8 | -5.7% | 1.5 | -23.6% | 8.6%
COc1ccc2c(c1)c(CC(=O)Nc1ccc(C(C)=O)cc1)c(C)n2C(=O)c1ccc(Cl)cc1 | 83.1*! | 4.1% | 47.4* | 22.0% | -5.8%
COc1ccc(CN2CCc3ccccc3C2)cc1Br | 4.4 | -1.0% | 6.2 | -16.4% | ?
O=C(NCc1cccs1)c1ccccc1C(=O)NCc1cccs1 | -7.1 | -1.3% | -1.5 | ? | 0.1%
Cc1ccccc1C(=O)Nc1ccc(S(=O)(=O)N2CCCC2)cc1 | 3.5 | 1.8% | 8.4 | -17.0% | 3.9%
O=C(Nc1cccc(S(=O)(=O)N2CCOCC2)c1)c1c2c(nc3ccccc13)CCC2 | 8.7 | -0.4% | -5.6 | 3.98µM* | -3.6%
Cc1ccc(OCCn2nnc3ccccc32)cc1C | 47.6* | 0.1% | 45.1* | -26.8% | 8.5%
CCc1ccc(-c2ccc(C(=O)O)c(C)n2)cc1 | 46.9* | -9.1% | 40.1* | -8.2% | 15.9%
Cn1c(=O)[nH]c(=O)c2c1nc(N1CCN(CCO)CC1)n2Cc1ccccc1 | -10.0 | 0.1% | -2.1 | 23.5% | 2.4%
CCOc1ccc(N(CC(=O)Nc2ccccc2C(=O)N2CCCC2)S(C)(=O)=O)cc1 | -10.9 | 1.3% | -5.2 | 10.2% | 3.5%
Cc1nnc(SCc2nc(N)nc(Nc3ccccc3)n2)s1 | 68.9* | 1.5% | 38.2* | 26.7% | nt
COC(=O)CCn1nnc(-c2ccc(C)cc2)n1 | 59.7* | -7.1% | 31.8* | -7.5% | 4.0%
CCOc1ccc(NC(=O)CCNC(=O)Cn2ccc3ccccc3c2=O)cc1 | 1.3 | 0.4% | -4.6 | -14.5% | 3.2%
O=C(CCc1ccc(S(=O)(=O)NC2CCCCC2)cc1)NCc1ccccn1 | 97.6* | -7.9% | 44.3* | 6.1% | -24.9%
O=C(N/N=C/c1ccoc1)c1ccccc1 | 61.2* | -4.1% | 36.7* | 11.8% | -3.4%
CCN1C(=O)[C@H]2[C@H]3[C@H](O)[C@H](O)C/C(=N/NC(=O)OCc4ccccc4)[C@@H]3CC[C@@H]2C1=O | nt | nt | nt | nt | 1.3%[12.9 µM]
SMILES | Shiga toxin inh | LmPK inhibitor | CHX counter | NS1 function inh | Giardia FBPA inh
CCOc1cc(C(=O)Nc2cc3c(cc2N2CCOCC2)n(C)c(=O)n3C)cc(OCC)c1OCC | -8.3 | -1.5% | 1.1 | 11.1% | -6.9%
Cc1onc(-c2ccccc2Cl)c1C(=O)O/N=C(\N)c1ccccc1 | 19.0 | -7.9% | 23.1* | -20.9% | nt
C/C(=N\NC(=O)c1cc2ccccc2cc1O)c1cccs1 | 79.9* | -26.1% | 36.9* | 18.2% | -8.8%
COc1ccc(C(C(C(=O)c2ccco2)N2CCOCC2)N2CCOCC2)cc1 (stereo unspecified) | 23.2* | -1.6% | 22.8* | -10.4% | -7.6%
O=C(O)P(=O)(O)O | nt | nt | nt | nt | 2.6%
CC(CC(=O)NCc1ccccc1)C1CCCO1 (stereo unspecified) | 25.9* | 0.2% | 17.5* | -2.5% | -0.1%
CCOC(=O)c1csc(NC(=O)CN2CCOCC2)n1 | -6.6 | 0.0% | -5.1 | 5.2% | ?
CNc1nc(Cl)c(SC)c(NCc2cccc(OC)c2)n1 | -3.0 | -10.3% | -3.9 | -2.7% | 0.2%
FC(F)(F)c1ccc(C2NCCc3sccc32)cc1 (stereo unspecified) | 34.3 | -3.5% | 45.3* | 7.3% | -4.0%
O=C(/C=C\c1ccco1)Nc1ccc(N2CCN(C(=O)c3ccccc3)CC2)cc1 | 4.6 | 3.9% | -3.5 | 13.7% | 6.2%
CCc1ccn2cc(-c3ccc4c(c3)OCO4)nc2c1 | -24.0 | 14.1µM* | 5.2 | -69.2% | ?
CCOC(=O)c1c(C)oc2c1c1c(c3ccccc32)OCN(Cc2ccccn2)C1 | 88.5* | -0.3% | 34.7* | -21.6% | ?
COc1ccc(-c2nc(-c3ccccc3)c(Nc3ccc4ccccc4c3)o2)cc1 | nt | nt | nt | nt | 0.4%
CCOc1ccc(/C=C2\CCc3ccccc3C2=O)cc1 | 70.7* | ? | 29.9* | -1.5% | 2.6%
COc1cc(OC)cc(-c2nc3ccccc3c(=O)o2)c1 | 14.4 | 3.1% | -2.9 | -2.1% | 0.4%
OCc1ccccc1O[C@H]1OC(CO)C(O)C(O)C1O (stereo partly specified) | nt | nt | nt | nt | 5.3%
Cc1cc(C)nc(SCNC(=O)c2ccc(F)cc2)n1 | -4.4 | -2.3% | -3.5 | -1.6% | -12.8%
NCCCNCCCCNCCCNC(=O)CCc1ccc(O)cc1 | i | nt | -3.2 | nt | -2.3%[12.9 µM]
Cc1cc(=O)[nH]c(SCC(=O)c2ccc(F)c(C)c2)n1 | 25.9 | 0.0% | 13.6* | 12.5% | -18.1%
CCCc1cc(=O)n2c(nc3ccccc32)[nH]1 | 36.6 | -10.3% | 17.7* | -30.8% | -19.8%
NS(=O)(=O)c1ccc(CCNCC(=O)N2CCC(Cc3ccccc3)CC2)cc1 | -5.7 | 1.8% | -2.0 | 1.0% | ?
COc1cc(CN2CCCC(C(=O)c3ccc(C(C)(C)C)cc3)C2)cc(OC)c1O (stereo unspecified) | 23.6 | -0.1% | 17.8* | 23.3% | -21.7%
CN(C)CCN(C(=O)c1ccc(N2C(=O)CCC2=O)cc1)c1nc2cc3c(cc2s1)OCO3 | 30.1 | -1.5%[11.5 µM] | 15.2 | nt | -10.7%
O=C(CCN1C(=O)[C@@H]2Cc3ccccc3CN2C1=O)Nc1cccc(F)c1 | 1.6 | 2.9% | 2.1 | -2.5% | nt
O=C(NCCc1ccccc1)/C(=C\c1cccc([N+](=O)[O-])c1)NC(=O)c1ccco1 | 15.0 | 2.0% | -1.2 | 15.2% | 7.9%
N=C(N)S/C=C\C(=O)O | nt | nt | nt | nt | -28.2%
CC(C)c1ccc(C2/C(=C(/O)c3ccc(F)cc3)C(=O)C(=O)N2CCCN2CCOCC2)cc1 (stereo unspecified) | 7.2 | 13.4% | -1.2 | 14.9% | 11.0%
Cc1ccc(NC(=S)NC2CCCCC2)cc1S(=O)(=O)N(C)C | 124.7* | 4.4% | 31.8* | -2.7% | -27.4%
Cc1c(NC(=O)c2ccccc2N)cccc1C(=O)O | 46.0* | -5.9% | 24.7* | 7.4% | 1.1%
CCc1ccc(C(=O)C[n+]2cccc3cc(OC)ccc32)cc1 | -4.8 | 1.6% | 2.1 | 4.3% | 0.9%
